# CtBP-E1A inh – qHTS Assay for Inhibitors of the CtBP/E1A Interaction. AlphaScreen GST-E1A/His-CtBP binding, 1536-well; hits give low values. hit rate 0.49% among 340,000. activity change, % (no concentration beside the values). CtBP / adenovirus E1A interaction (AlphaScreen). AID 651724, 2012
#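 Steps: dispense buffer (Tris pH 8.0, NaCl 300 mM, TCEP 1 mM, BSA, Tween 20); add 5X protein mix (GST-E1A, His-CtBP, 125 nM each); pin 23 nL compound; 2 h at 37 °C, dark; add 5X beads (50 ug/mL); 1 h; read.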
# Six1-Eya2 blk – qHTS Assay for Inhibitors of the Six1/Eya2 Interaction; AlphaScreen GST-Six1/His-Eya2 binding, biochemical; hits give low values; hit rate 0.56% among 360,000; Homeobox protein SIX1 (Homo sapiens) + Protein phosphatase EYA2 (Homo sapiens), …; activity change, % (concentration not given with the values)
#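 Six1/Eya2 binding was read as AlphaScreen signal after compounds were pinned into GST-Six1 plus His-tagged Eya2 (5X stock 250/500 nM) in pH 8.0 Tris/NaCl/TCEP buffer, beads added, then incubated 1 h, 37 C, dark.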
# JMJD2E inh – qHTS Assay for Inhibitors of Human Jumonji Domain Containing 2E (JMJD2E); Lysine-specific demethylase 4E (Homo sapiens), B2RXH2; JMJD2E catalytic domain, FDH-coupled NADH fluorescence (FDH is formaldehyde dehydrogenase); Potency, µM (series often up to 57.1 µM), without a hit: at the highest dose activity change, negative = inhibition, hits mostly inhibitors; hit rate 1.6% among 230,000; AID 2147, 2009; active = well fitted inhibition curve with a large enough effect, not every such curve was filed as active; inconclusive = small, poorly fitted or top-dose-only effect, or another doubt; inactive = no such curve, though single readings can be large or run the other way;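 note: potency is the fitted concentration of half-maximal effect; 0% = wells with enzyme and -100% = buffer wells without enzyme; nearly all actives have a fitted effect of over 50% in size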
# Target sequence (B2RXH2 1-337 limits assumed): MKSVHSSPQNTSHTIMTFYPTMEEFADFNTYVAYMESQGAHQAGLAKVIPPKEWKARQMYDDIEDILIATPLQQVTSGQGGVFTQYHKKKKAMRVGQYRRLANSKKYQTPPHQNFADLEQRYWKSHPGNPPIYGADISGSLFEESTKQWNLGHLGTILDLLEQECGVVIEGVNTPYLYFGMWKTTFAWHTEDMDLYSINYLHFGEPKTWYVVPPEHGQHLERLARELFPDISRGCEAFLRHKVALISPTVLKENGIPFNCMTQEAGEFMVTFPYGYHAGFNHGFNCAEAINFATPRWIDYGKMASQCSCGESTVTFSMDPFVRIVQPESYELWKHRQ
# L3MBTL1 block – qHTS Assay for the Inhibitors of L3MBTL1. AlphaScreen L3MBTL1–H3K9me1 peptide binding. Potency, µM (series often up to 57.1 µM), without a hit: top-dose activity, negative = inhibition, hits mostly inhibitors. hit rate 0.66% among 230,000. AID 485360, 2010; active = well fitted inhibition curve with a large enough effect; inconclusive = small, poorly fitted or top-dose-only effect; inactive = no such curve, though single readings can be large or run the other way; note: potency is the fitted concentration of half-maximal effect; nearly all actives have a fitted effect of over 60% in size
#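 L3MBTL1 50 nM + b-AHA-H3(1-15)K9me1 75 nM, 30 min RT; compound added, 30 min RT; streptavidin donor/Ni-chelate acceptor beads 10 ug/mL each final, 30 min RT dark; AlphaScreen read.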
# An asterisk follows results filed as active; ? = inconclusive; / = not tested or not shown; [ ] = remark or other dose. This excerpt belongs to a sample that is enriched for hits. Cut-off read from the data, not from the text of the source, unless noted: active = activity change below about -65%; inconclusive = mostly about -30% to -63%; inactive = weaker than that. Unless noted, % is set by controls: 0 for no effect and ±100 for the full control effect.
SMILES,CtBP-E1A inh,Six1-Eya2 blk,JMJD2E inh,L3MBTL1 block
Cc1cnc(C=NNC(N)=S)c2cccc(N)c12,-2,-79*,/,/
C=CCn1c(SCC(=O)c2ccc(O)c(O)c2)nnc1-c1cccc(C)c1,-2,-9,/,?
N#CCc1nn(-c2ccc(F)cc2)c(N)c1C#N,-12,-12,-2%,-7%
CN1CCN(S(=O)(=O)c2cccc(C(=O)Nc3sccc3C(N)=O)c2)CC1,-80*,-77*,/,-8%
CCC1=NN(C(=O)c2cccc(Br)c2)C(O)(c2ccc(Br)cc2)C1 (stereo not drawn),-7,-9,-8%,28µM*
Cc1cc(N/N=C/c2ccc(O)cc2O)nc(-c2ccccc2O)n1,?,?,?,0%
COC(=O)C1=C(C(=O)OC)[C@@H]2N(C)c3ccc(OC)cc3[C@@]23C[C@@H](C(=O)OC)N(S(=O)(=O)c2cccs2)C3=N1,/,/,2%[11.4 µM],/
COc1ccc(N2CCN(C(=S)Nc3cc(C)ccc3C)CC2)cc1,8,-3,-7%,0%
CCOc1cccc(/C=N/NC(=O)c2cc(-c3cccn3C)n[nH]2)c1O,-85*,-87*,32µM*,-15%
CCCCn1c(Nc2ccccc2)nc2ccccc21,-11,12,0%,/
O=C(CNC(=O)c1ccco1)N/N=C/c1ccccc1[N+](=O)[O-],5,-2,0%,/
COc1ccc(OC)c(Nc2nc(-c3c(C)nc4ncccn34)cs2)c1,-82*,?,/,/
CC(C)(C)OC(=O)NCCC(=O)N/N=C/c1cccc2cccnc12,-79*,?,?,?
O=C(COC(=O)c1ccccc1Cl)NC1CCCCCC1,/,-2,/,9%
O=C(Cc1ccsc1)NCc1ccccc1F,4,2,/,/
O=C(O)c1cccc(Nc2nc(-c3cccnc3)nc3ccccc23)c1,?,-80*,-18%,?
O=C(O)c1ccc2ncsc2c1,4,0,14µM*,10µM*
COc1ccc2c(c1)[N+](C)(C)C(C)(C)C=C2C,/,-3,20µM*,/
CCCCC(=O)NC(c1ccc(Cl)cc1Cl)c1ccc2cccnc2c1O (stereo not drawn),?,-29,/,2%
O=C1NCC(O)=C1C=Nc1ccccc1O,/,19,18µM*,8%
O=C(CCc1ccc(S(=O)(=O)N2CCOCC2)cc1)N/N=C/c1ccc(F)cc1F,-27,0,1%,5%
COCCCNC(=S)N/N=C/c1cccc(OC)c1O,-92*,-90*,?,-3%
Cc1ccc(/C=C2\SC(=S)N(/N=C/c3cc([N+](=O)[O-])ccc3O)C2=O)o1,-93*,-89*,5%,/
O=C(/C(=C\c1ccccc1)c1nc2ccccc2[nH]1)c1ccc(Cl)cc1,13,11,2%,1%
COc1cccc(NC(=O)CSc2ccc3nnc(-c4cccnc4)n3n2)c1,?,-23,/,/
SMILES,CtBP-E1A inh,Six1-Eya2 blk,JMJD2E inh,L3MBTL1 block
Cc1cc2c(cc(C(=O)OC(C)C(=O)NCc3ccc(F)cc3)n2C)o1 (stereo not drawn),3,16,/,/
CCNC(=O)C1(C)CCCN(C(=O)CCc2cccs2)C1 (stereo not drawn),-7,13,/,/
Brc1ccccc1CN1CCC(N2CCCCC2)CC1,-1,3,2%,?
COC(=O)C(N)Cc1ccc(O)c(O)c1 (stereo not drawn),-3,3,14µM*,/
CCOC(=O)Cc1cc(=O)n(-c2nc3ccccc3s2)[nH]1,-14,-15,?,28µM*
Cc1nc(Cl)cc(N/N=C/c2ccc(O)cc2)n1,/,-3,/,-1%
Cc1ccc(C2(C)NC(=O)N(CC(=O)Nc3nc(-c4ccccn4)cs3)C2=O)cc1 (stereo not drawn),?,-92*,/,?
O=C(c1cccc(-n2cccc2)c1)N1CCN(S(=O)(=O)c2ccccc2)CC1,-26,?,/,4.5µM*
O=C(Cc1ccccc1)N/N=C/c1ccc(OC(=O)/C=C\c2ccco2)cc1,-65*,?,-13%,15%[11.4 µM]
COc1ccc(-c2cc(C(F)(F)F)n3nc(C(=O)O)cc3n2)cc1OC,?,-70*,-12%,5%
CC(C)Cc1nnc(NC(=O)c2ccc(S(=O)(=O)N3CCCC3)cc2)s1,9,-1,/,3%
O=C(Oc1cccc2cccnc12)c1ccc(N2C(=O)C3C4CCC(C4)C3C2=O)cc1 (stereo not drawn),?,-89*,-10%,-24%
COC(=O)c1ccc(CNC(=O)/C=C/c2cc([N+](=O)[O-])ccc2OC(F)F)cc1,2,-1,5%,/
Cc1ccnc2ccc(P(=O)(c3ccccc3)c3ccccc3)cc12,/,/,2%,6%
CCn1c(SCC(=O)c2ccc(O)c(O)c2)nnc1-c1ccccc1,-2,-4,13µM*,?
CC(C)C[C@H]1CN(CCCC[C@H]2CNC(=O)C(=O)N2CCc2ccccc2)C(=O)C(=O)N1CCc1ccc(O)cc1,5,2,/,/
O=C(/C=C/c1ccccc1)Oc1cccc(C(=S)N2CCOCC2)c1,-5,-69*,3%,/
Cc1ccc(CNC(=O)CCC2CCCN(Cc3cccc4cccnc34)C2)o1 (stereo not drawn),-9,-7,-15%,-4%
NCCC[C@@H](CC(=O)N[C@@H]1CCCC[C@H]1C(=O)N[C@H](CC(=O)N[C@@H](CCC(=O)O)CC(=O)O)Cc1ccccc1)NC(=O)C[C@H](Cc1c[nH]c2ccccc12)NC(=O)[C@@H]1CCCC[C@H]1N,/,/,-4%,/
OCC(O)C(O)[C@H](O[C@H]1OC(CO)C(O)C(O)C1O)[C@H](O)CO (stereo partly drawn),/,/,2%,/
COCc1cc(C)nc(OCC(=O)N/N=C/c2ccc(O)cc2O)c1C#N,-88*,-84*,25µM*,/
O=C(Nc1nc(-c2ccccn2)cs1)c1ccc(-c2ccccc2F)o1,-70*,?,/,?
CN1CCN(Cc2c(O)ccc3cc(Br)ccc23)CC1,3,-2,?,-26%
CCC(=O)NC(c1cccs1)c1cc(Cl)c2cccnc2c1O (stereo not drawn),/,-89*,-9%,5%
C=CCn1c(CNc2ccccc2)nnc1SCC(=O)N/N=C/c1ccc(O)cc1O,-81*,-88*,22µM*,-9%
O=C(CCCC(=O)Nc1cccc(Br)c1)N/N=C/c1cc([N+](=O)[O-])ccc1O,-82*,-67*,/,/
O=C1N=C(N2CCCC2C(=O)O)S/C1=C\c1ccco1 (stereo not drawn),/,-16,22µM*,/
COc1ccc(C2=Nn3c(nnc3-c3ccncc3)SC2)cc1OC,?,?,-10%,/
CCCCc1nc2c(c3c1C[C@H](C)OC3)CN(S(=O)(=O)c1ccc(NC(C)=O)cc1)CC2,/,/,3%[11.4 µM],/
O=C(/C=C/c1cc(Br)ccc1F)OCC(=O)N1CCOCC1,-81*,-24,/,-2%

# High-throughput results: PubChem, National Center for Advancing Translational Sciences (NCATS)
